The AC50 is the midpoint of the concentration-response curve, whichever way the signal moves.

Drawing on PubChem BioAssay (EPA / NIEHS), this text covers AC50 and outcome for 5 compounds.

Assay [1] has as its system turtle Estrogen Receptor (ERa), gene 101933533. Put plainly: ATG_trERa_XSP2: Attagene TRANS-FACTORIAL Multi-Species (XSP2) HepG2 Assay for turtle Estrogen Receptor (ERa) (AID 2283812).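 Also: human HepG2 liver cells transiently expressing turtle ERa-Gal4 chimeric receptor; actives raise reporter signal above DMSO so AC50 reflects agonist activity.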 The procedure, abridged: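 HepG2 cells transiently transfected with GAL4-UAS reporter units expressing turtle ERa-Gal4 chimera. Reporter mRNA measured after 24 h dosing by RT-PCR, fluorescent labelling and capillary electrophoresis; gain of signal fitted versus DMSO.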

Assay [2] addresses GAL4 Transcription Factor (Internal Marker), GAL4 (gene 855828) (UniProt P04386). Put plainly: ATG_GAL4_XSP2: Attagene TRANS-FACTORIAL Multi-Species (XSP2) HepG2 Assay for GAL4 Transcription Factor (Internal Marker) (AID 2283814).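 Also: GAL4 reporter mRNA background control in MRTU transfected cells not a receptor target.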 The procedure, abridged:
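HepG2 cells transiently transfected with GAL4-UAS reporter units, stimulated with 3 nM 6-alpha-fluorotestosterone plus 1.5 nM norgestrel, dosed 24 h. Reporter mRNA by RT-PCR/capillary electrophoresis; gain-of-signal fit versus DMSO, background control.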

In assay [3] the test system is turtle Androgen Receptor (AR), gene 101947425. The assay can be described thus: ATG_trAR_XSP2: Attagene TRANS-FACTORIAL Multi-Species (XSP2) HepG2 Assay for turtle Androgen Receptor (AR) (AID 2283815).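 As to AC50: potency for gain of reporter signal meaning activation above DMSO baseline.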 The procedure, abridged: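 HepG2 cells transiently transfected with GAL4-UAS reporter units for chimeric NR-Gal4 receptors; 24 h dosing in presence of 3 nM 6-alpha-fluorotestosterone and 1.5 nM norgestrel. Reporter mRNA by RT-PCR and capillary electrophoresis, gain of signal versus DMSO.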

Assay [4] addresses zebrafish Estrogen Receptor (ER1), esr1 (gene 259252) (UniProt P57717). The assay can be described thus: ATG_zfER1_XSP2: Attagene TRANS-FACTORIAL Multi-Species (XSP2) HepG2 Assay for zebrafish Estrogen Receptor (ER1) (AID 2283816). In short, it runs like this: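 HepG2 cells transiently transfected with a GAL4-UAS reporter and a chimeric zebrafish ER1-Gal4 construct, dosed 24 h. Reporter mRNA quantified by RT-PCR, labelling, HpaI digestion and capillary electrophoresis, relative to DMSO.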

In assay [5] the target is chicken Estrogen Receptor (ERa), ESR1 (gene 396099) (UniProt P06212). The assay can be described thus: ATG_chERa_XSP2: Attagene TRANS-FACTORIAL Multi-Species (XSP2) HepG2 Assay for chicken Estrogen Receptor (ERa) (AID 2283817).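 Also: actives raise reporter signal above DMSO so AC50 reflects ER activation.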 The procedure, abridged:
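Transiently transfected HepG2 cells expressing chimeric chicken ERa-GAL4 reporter units, dosed 24 h with 3 nM 6-alpha-fluorotestosterone and 1.5 nM norgestrel present. Reporter mRNA measured by RT-PCR and capillary electrophoresis; gain-of-signal fitted relative to DMSO.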

Assay [6] relates to zebrafish Estrogen Receptor (ER2a), gene 317734. The assay can be described thus: ATG_zfER2a_XSP2: Attagene TRANS-FACTORIAL Multi-Species (XSP2) HepG2 Assay for zebrafish Estrogen Receptor (ER2a) (AID 2283818).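 Also: hits raise reporter mRNA so AC50 reflects activation of zebrafish ER2a.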 The procedure, abridged: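 HepG2 cells transiently transfected with GAL4-UAS reporter units and chimeric zebrafish ER2a-Gal4, exposed 24 h; medium contains 3 nM 6-alpha-fluorotestosterone and 1.5 nM norgestrel. Reporter mRNA quantified by RT-PCR, HpaI digestion, capillary electrophoresis; gain versus DMSO.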

Assay [7] deals with chicken Androgen Receptor (AR), gene 422165. The assay can be described thus: ATG_chAR_XSP2: Attagene TRANS-FACTORIAL Multi-Species (XSP2) HepG2 Assay for chicken Androgen Receptor (AR) (AID 2283819).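 Also: hits raise reporter mRNA above DMSO so potency is for activation.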 The procedure, abridged:
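HepG2 cells transiently transfected with chicken AR–GAL4 chimeric reporter constructs, stimulated with 3 nM 6-alpha-fluorotestosterone plus 1.5 nM norgestrel, dosed 24 h. Reporter mRNA quantified by RT-PCR and capillary electrophoresis; gain of signal fitted versus DMSO.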

Assay [8] has as its system frog Estrogen Receptor (ER), gene 398734. The assay can be described thus: ATG_frER1_XSP2: Attagene TRANS-FACTORIAL Multi-Species (XSP2) HepG2 Assay for frog Estrogen Receptor (ER) (AID 2283821).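 Also: hits raise reporter mRNA above DMSO baseline so potency means agonist or activator.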 The procedure, abridged:
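HepG2 cells transiently transfected with GAL4-UAS reporter units expressing a chimeric frog ER-Gal4 protein; 24 h exposure. Reporter mRNA quantified by RT-PCR, fluorescent labelling and capillary electrophoresis; gain of signal fitted against DMSO baseline.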

Assay [9] is described as follows: ATG_M_19_XSP2: Attagene TRANS-FACTORIAL Multi-Species (XSP2) HepG2 Assay for M32 Transcription Factor (Internal Marker) (AID 2283822). In short, it runs like this: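 Internal background marker in a multi-species nuclear receptor TRANS panel: transfected HepG2 cells exposed 24 h, with 3 nM 6-alpha-fluorotestosterone and 1.5 nM norgestrel present. Readout is RT-PCR of reporter transcripts resolved by capillary electrophoresis, gain-of-signal versus DMSO.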

In assay [10] the target is human Thyroid hormone Receptor beta (TRb), THRB (gene 7068) (UniProt P10828). Put plainly: ATG_hTRb_XSP1: Attagene TRANS-FACTORIAL Multi-Species (XSP1) HepG2 Assay for human Thyroid hormone Receptor beta (TRb) (AID 2283808). The procedure, abridged:
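HepG2 cells transiently transfected with reporter units driving GAL4-UAS reporters for chimeric NR-Gal4 proteins; 24 h chemical exposure with 3 nM 6-alpha-fluorotestosterone present. Reporter mRNA quantified by RT-PCR and capillary electrophoresis, gain of signal versus DMSO.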

Assay [11] can be described thus: ATG_XTT_Cytotoxicity_XSP1: Cytotoxicity Assessment in the Attagene TRANS-FACTORIAL Multi-Species (XSP1) HepG2 Assay (AID 2283810). In short, it runs like this: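 XTT viability readout taken at 24 hours post-dosing in HepG2 liver cells co-treated with 3 nM 6-alpha-fluorotestosterone. Signal loss relative to DMSO controls reflects cytotoxicity.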
The nature of assay [12]: ATG_M_06_XSP2: Attagene TRANS-FACTORIAL Multi-Species (XSP2) HepG2 Assay for M06 Transcription Factor (Internal Marker) (AID 2283811).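 Also: hits are increases in signal above the DMSO baseline.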 The procedure, abridged: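 HepG2 cells transiently transfected with GAL4-UAS multiple reporter units, medium containing 3 nM 6-alpha-fluorotestosterone and 1.5 nM norgestrel; reporter mRNA measured 24 hours post-dosing by RT-PCR and capillary electrophoresis. Internal background marker, gain of signal vs DMSO.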

Assay [13] is described as follows: ATG_M_19_XSP1: Attagene TRANS-FACTORIAL Multi-Species (XSP1) HepG2 Assay for M19 Transcription Factor (Internal Marker) (AID 2283798). In short, it runs like this: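 HepG2 cells transiently transfected with multiplexed GAL4-UAS reporter units, dosed 24 h with 3 nM 6-alpha-fluorotestosterone present for partial AR stimulation. Reporter mRNA measured by RT-PCR with capillary electrophoresis; gain-of-signal fitted relative to DMSO.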

Assay [14] is described as follows: ATG_M_32_XSP1: Attagene TRANS-FACTORIAL Multi-Species (XSP1) HepG2 Assay for M32 Transcription Factor (Internal Marker) (AID 2283799). In short, it runs like this: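 HepG2 cells transiently transfected with multi-species TRANS reporter units, dosed 24 h with 3 nM 6-alpha-fluorotestosterone present. Internal-marker reporter mRNA quantified by RT-PCR and capillary electrophoresis; positive-direction fit versus DMSO.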

For assay [15], the system named is zebrafish Peroxisome Proliferator-activated Receptor gamma (PPARg), gene 557037. The assay can be described thus: ATG_zfPPARg_XSP1: Attagene TRANS-FACTORIAL Multi-Species (XSP1) HepG2 Assay for zebrafish Peroxisome Proliferator-activated Receptor gamma (PPARg) (AID 2283801). In short, it runs like this:
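HepG2 cells transiently transfected with GAL4-UAS reporter units including a zebrafish PPARg–GAL4 chimera, dosed 24 h with 3 nM 6-alpha-fluorotestosterone present. Reporter mRNA quantified by RT-PCR, FAM labelling, HpaI digestion and capillary electrophoresis; induction versus DMSO.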

Assay [16] addresses Nuclear receptor subfamily 1 group I member 2 (Mus musculus) (UniProt O54915). The assay can be described thus: ATG_mPXR_XSP1: Attagene TRANS-FACTORIAL Multi-Species (XSP1) HepG2 Assay for mouse Pregnane X Receptor (PXR) (AID 2283803). In short, it runs like this: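 Transiently transfected HepG2 cells expressing a receptor-Gal4 chimera drive a GAL4-UAS reporter; 3 nM 6-alpha-fluorotestosterone included. Reporter mRNA read 24 h post-dose by RT-PCR and capillary electrophoresis; gain of signal relative to DMSO.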

In assay [17] the test system is turtle Thyroid Hormone Receptor, alpha (TRa), gene 101949057. The assay can be described thus: ATG_trTRa_XSP1: Attagene TRANS-FACTORIAL Multi-Species (XSP1) HepG2 Assay for turtle Thyroid Hormone Receptor, alpha (TRa) (AID 2283806). The procedure, abridged:
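HepG2 cells transiently transfected with GAL4-UAS reporter units and chimeric receptor-Gal4 constructs, with 3 nM 6-alpha-fluorotestosterone present. Reporter mRNA was quantified 24 h after dosing by RT-PCR, 6-FAM labelling and capillary electrophoresis; gain of signal versus DMSO.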

Assay [18] deals with zebrafish Thyroid Hormone Receptor beta (TRb), thrb (gene 30607) (UniProt Q9PVE4). Put plainly: ATG_zfTRb_XSP1: Attagene TRANS-FACTORIAL Multi-Species (XSP1) HepG2 Assay for zebrafish Thyroid Hormone Receptor beta (TRb) (AID 2283809). In short, it runs like this:
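HepG2 cells transiently transfected with multiplexed GAL4-UAS reporter units expressing chimeric zebrafish TRb–Gal4. Dosed 24 h with 3 nM 6-alpha-fluorotestosterone present; reporter mRNA measured by RT-PCR, HpaI digestion and capillary electrophoresis; gain of signal versus DMSO.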

Assay [19] deals with Estrogen receptor beta (Homo sapiens) (UniProt Q92731). The assay can be described thus: ATG_hERb_XSP2: Attagene TRANS-FACTORIAL Multi-Species (XSP2) HepG2 Assay for human Estrogen Receptor (ERb) (AID 2283813).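 Also: actives raise reporter mRNA above DMSO so AC50 reflects agonist induction.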 In short, it runs like this: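 HepG2 cells transiently transfected with GAL4-UAS reporter units and chimeric human ERb-Gal4, 24 h exposure. Reporter mRNA quantified by RT-PCR with FAM labelling, HpaI digestion and capillary electrophoresis; gain of signal versus DMSO.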

In assay [20] the target is human Androgen Receptor (AR), AR (gene 367) (UniProt P10275). The assay can be described thus: ATG_hAR_XSP2: Attagene TRANS-FACTORIAL Multi-Species (XSP2) HepG2 Assay for human Androgen Receptor (AR) (AID 2283820). The procedure, abridged: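 HepG2 cells transiently transfected with GAL4-UAS reporter units driven by chimeric NR-Gal4 proteins, stimulated with 3 nM 6-alpha-fluorotestosterone plus 1.5 nM norgestrel. Reporter mRNA quantified 24 h after dosing by RT-PCR and capillary electrophoresis; gain-of-signal versus DMSO.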

“And” between values parts separate entries of the source, which are not always exact repeats. Equal values may be shown once. Inconclusive results are not listed. Where a structure was tested more than once in an assay, its records may differ in their call. The source made the active and inactive calls. The calls were made as follows: active = hit-call score of the fitted dose curve at least 0.9, where 1 is the maximum; inconclusive = response in the unintended direction; inactive = score below 0.9.

Chain of GAL4 Transcription Factor (Internal Marker), GAL4 (gene 855828) (P04386 whole entry, looked up, the tested form may be a part): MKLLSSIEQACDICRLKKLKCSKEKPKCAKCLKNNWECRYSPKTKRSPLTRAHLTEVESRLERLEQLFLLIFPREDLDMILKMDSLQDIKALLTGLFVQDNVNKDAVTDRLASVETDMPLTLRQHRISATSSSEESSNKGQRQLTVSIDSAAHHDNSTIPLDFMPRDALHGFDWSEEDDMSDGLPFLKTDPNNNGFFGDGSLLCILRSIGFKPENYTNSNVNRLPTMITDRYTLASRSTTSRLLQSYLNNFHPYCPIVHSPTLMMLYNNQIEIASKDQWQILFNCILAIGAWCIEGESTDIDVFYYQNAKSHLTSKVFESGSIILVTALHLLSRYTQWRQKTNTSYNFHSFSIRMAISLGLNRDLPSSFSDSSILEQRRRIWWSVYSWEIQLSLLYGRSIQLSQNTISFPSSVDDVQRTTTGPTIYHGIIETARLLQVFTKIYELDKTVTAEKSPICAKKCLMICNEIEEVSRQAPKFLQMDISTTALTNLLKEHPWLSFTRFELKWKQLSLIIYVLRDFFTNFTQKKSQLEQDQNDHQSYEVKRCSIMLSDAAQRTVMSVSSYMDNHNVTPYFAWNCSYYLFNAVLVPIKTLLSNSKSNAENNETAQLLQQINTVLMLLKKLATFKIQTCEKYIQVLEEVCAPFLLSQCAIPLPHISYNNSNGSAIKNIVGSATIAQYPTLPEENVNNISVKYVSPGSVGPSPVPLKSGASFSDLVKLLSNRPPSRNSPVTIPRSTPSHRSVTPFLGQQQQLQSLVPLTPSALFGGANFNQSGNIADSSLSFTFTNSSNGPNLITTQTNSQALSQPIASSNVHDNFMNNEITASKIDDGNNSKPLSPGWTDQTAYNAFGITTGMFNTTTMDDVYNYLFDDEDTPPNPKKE
Chain of Estrogen receptor beta (Homo sapiens) (Q92731 whole entry, looked up, the tested form may be a part): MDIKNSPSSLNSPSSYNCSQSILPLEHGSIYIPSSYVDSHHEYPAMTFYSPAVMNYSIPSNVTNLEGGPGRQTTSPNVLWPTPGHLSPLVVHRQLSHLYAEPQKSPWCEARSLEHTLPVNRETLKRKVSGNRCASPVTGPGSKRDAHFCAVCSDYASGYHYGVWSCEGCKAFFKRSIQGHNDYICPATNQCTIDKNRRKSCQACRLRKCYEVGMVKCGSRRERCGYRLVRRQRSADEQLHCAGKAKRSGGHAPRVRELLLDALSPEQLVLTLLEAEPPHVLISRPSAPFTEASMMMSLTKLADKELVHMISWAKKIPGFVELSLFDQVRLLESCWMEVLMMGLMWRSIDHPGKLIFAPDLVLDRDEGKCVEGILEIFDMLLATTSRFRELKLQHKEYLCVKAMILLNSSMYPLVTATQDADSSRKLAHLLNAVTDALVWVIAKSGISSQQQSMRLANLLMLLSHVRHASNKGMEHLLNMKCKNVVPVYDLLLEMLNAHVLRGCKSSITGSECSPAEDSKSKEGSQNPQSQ
Chain of chicken Estrogen Receptor (ERa), ESR1 (gene 396099) (P06212 whole entry, looked up, the tested form may be a part): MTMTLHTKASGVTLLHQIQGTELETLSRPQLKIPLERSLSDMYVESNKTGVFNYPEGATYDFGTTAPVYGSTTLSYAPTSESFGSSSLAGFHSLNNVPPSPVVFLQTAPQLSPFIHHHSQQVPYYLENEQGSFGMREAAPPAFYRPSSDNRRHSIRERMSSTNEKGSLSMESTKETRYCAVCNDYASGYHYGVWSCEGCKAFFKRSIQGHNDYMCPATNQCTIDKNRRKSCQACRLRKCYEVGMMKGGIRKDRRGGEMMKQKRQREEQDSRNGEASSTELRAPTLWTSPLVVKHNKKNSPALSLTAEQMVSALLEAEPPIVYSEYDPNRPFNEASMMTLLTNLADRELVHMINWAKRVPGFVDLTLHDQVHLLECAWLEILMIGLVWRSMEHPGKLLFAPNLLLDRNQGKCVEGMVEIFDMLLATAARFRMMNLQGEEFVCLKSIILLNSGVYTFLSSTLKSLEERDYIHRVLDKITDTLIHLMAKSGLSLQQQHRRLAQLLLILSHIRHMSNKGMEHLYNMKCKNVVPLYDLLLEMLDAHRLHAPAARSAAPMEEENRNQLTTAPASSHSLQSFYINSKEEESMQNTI
Chain of zebrafish Estrogen Receptor (ER1), esr1 (gene 259252) (P57717 whole entry, looked up, the tested form may be a part): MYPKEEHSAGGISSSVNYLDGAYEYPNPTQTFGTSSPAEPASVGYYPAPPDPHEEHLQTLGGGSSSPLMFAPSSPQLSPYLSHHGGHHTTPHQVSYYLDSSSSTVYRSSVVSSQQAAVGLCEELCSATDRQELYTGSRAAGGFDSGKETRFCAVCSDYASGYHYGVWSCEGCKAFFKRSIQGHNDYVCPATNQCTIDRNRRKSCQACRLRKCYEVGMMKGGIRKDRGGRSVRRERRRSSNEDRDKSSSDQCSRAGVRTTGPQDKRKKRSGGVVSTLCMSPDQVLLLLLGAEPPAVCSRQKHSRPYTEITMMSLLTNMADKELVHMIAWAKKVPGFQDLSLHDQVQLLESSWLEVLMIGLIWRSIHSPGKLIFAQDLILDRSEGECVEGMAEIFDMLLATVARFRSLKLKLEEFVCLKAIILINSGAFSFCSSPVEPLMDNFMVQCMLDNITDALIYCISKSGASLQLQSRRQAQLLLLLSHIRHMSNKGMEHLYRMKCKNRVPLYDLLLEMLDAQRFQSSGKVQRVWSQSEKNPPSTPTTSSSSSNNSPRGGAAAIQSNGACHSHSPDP
Chain of human Androgen Receptor (AR), AR (gene 367) (P10275 whole entry, looked up, the tested form may be a part): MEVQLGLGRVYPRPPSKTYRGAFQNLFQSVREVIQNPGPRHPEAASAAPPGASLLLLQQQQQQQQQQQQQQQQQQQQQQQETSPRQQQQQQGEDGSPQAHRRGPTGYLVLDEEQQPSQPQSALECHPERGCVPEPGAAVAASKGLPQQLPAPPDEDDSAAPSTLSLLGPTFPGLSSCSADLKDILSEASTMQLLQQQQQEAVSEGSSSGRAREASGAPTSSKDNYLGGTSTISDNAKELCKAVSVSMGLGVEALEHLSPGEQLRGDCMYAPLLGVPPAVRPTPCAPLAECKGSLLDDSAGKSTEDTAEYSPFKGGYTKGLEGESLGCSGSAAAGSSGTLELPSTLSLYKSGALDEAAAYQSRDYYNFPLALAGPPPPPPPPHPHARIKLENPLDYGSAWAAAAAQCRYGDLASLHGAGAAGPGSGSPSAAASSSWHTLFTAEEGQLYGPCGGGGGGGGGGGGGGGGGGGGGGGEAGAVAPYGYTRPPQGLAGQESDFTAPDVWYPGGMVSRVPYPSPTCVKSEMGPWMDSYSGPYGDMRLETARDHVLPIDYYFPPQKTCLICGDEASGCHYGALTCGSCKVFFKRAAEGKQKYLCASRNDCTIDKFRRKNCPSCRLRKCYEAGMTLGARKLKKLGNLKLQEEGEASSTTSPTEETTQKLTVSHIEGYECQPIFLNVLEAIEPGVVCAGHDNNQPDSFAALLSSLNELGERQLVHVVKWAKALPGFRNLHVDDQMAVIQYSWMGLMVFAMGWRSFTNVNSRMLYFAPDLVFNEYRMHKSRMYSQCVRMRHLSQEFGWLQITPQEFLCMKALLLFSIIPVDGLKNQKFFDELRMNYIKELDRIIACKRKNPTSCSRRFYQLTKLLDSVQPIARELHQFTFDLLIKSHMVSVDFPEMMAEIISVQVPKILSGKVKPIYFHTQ
Chain of human Thyroid hormone Receptor beta (TRb), THRB (gene 7068) (P10828 whole entry, looked up, the tested form may be a part): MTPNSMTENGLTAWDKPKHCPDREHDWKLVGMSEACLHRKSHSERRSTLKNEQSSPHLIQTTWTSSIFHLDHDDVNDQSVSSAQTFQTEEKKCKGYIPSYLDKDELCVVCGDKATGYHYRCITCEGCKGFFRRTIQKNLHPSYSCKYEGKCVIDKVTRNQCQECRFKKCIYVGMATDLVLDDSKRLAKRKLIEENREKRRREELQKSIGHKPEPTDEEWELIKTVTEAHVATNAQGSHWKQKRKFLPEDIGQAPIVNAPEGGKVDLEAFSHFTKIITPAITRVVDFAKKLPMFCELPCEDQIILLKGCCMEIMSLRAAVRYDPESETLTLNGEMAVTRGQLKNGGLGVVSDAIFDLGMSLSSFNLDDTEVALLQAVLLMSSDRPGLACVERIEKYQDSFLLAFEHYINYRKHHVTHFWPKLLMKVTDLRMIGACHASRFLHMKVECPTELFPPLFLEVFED
Chain of Nuclear receptor subfamily 1 group I member 2 (Mus musculus) (O54915 whole entry, looked up, the tested form may be a part): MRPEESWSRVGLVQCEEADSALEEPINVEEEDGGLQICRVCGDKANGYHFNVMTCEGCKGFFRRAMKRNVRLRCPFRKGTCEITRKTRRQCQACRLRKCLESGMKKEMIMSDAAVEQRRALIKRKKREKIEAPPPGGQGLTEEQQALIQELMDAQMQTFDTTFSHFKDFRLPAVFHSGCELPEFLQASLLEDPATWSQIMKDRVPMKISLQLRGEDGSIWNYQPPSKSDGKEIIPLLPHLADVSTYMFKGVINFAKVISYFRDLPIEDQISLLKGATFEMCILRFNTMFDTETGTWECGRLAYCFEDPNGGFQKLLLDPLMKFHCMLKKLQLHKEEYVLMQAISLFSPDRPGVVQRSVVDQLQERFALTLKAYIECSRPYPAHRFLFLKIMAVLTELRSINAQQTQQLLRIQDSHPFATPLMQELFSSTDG
Chain of zebrafish Thyroid Hormone Receptor beta (TRb), thrb (gene 30607) (Q9PVE4 whole entry, looked up, the tested form may be a part): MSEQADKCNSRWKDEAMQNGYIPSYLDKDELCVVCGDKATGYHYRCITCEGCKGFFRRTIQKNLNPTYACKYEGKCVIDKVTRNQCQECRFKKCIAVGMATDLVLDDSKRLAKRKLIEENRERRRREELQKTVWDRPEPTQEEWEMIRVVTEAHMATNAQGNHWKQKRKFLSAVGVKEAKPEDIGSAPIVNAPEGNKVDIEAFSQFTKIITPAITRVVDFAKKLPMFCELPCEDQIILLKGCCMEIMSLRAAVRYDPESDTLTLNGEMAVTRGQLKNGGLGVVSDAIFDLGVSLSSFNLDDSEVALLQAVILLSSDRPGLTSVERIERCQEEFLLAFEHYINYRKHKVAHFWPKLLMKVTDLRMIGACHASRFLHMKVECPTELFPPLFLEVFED

For the compound `CCCCCCCCCCCCN`, the AC50 in assay [1] was 44.3 µM (active); in assay [5], 48.3 µM (active); in [6], 46.7 µM (active). Also, the compound was classed as inactive in assay [2], in assay [3], in assay [4], in assay [6], in assay [7] and in assay [8]. The result in [9] was inactive.

On to `CN(CCOc1ccc(CC2SC(=O)NC2=O)cc1)c1ccccn1` (centres undefined), for which the compound was classed as inactive in assay [10], in assay [11], in assay [12] and in assay [8].

For the compound `CN(C)C(=N)N=C(N)N`, the outcome in assay [13], in assay [14], in assay [15], in [17], in [18] and in assay [11] was inactive. The compound was called inactive in assay [2], in assay [3], in [6], in assay [7] and in assay [9]. Also, the concentration at half-maximal activity (AC50) in assay [16] was 64.4 µM (active).

Regarding `O=c1cc(-c2ccccc2)oc2cc(O)cc(O)c12`, the outcome in [12], in [4], in assay [7], in [20] and in [8] was inactive. Besides, the AC50 is 9.68 µM (active) and 2.6 µM (active) in assay [1]; 42.2 µM (active) and 2.03 µM (active) in assay [19]; 1.41 µM (active) in [3]; 6.38 µM (active) in assay [4]; 7.18 µM (active) and 2.51 µM (active) in assay [5]; 6.82 µM (active) and 2.26 µM (active) in [6]. Besides, the values for the AC50 in [7] and in [20] were 1.51 µM (active) and 23.8 µM (active), respectively.

Regarding `O=C(Oc1ccccc1)c1ccc(O)cc1`, the AC50 in assay [1] is 30.6 µM (active); in [19], 6.15 µM (active); in [4], 58.3 µM (active); in assay [5] it was 27.8 µM (active); in assay [6], 63.9 µM (active) and 27.7 µM (active); in assay [8], 27.2 µM (active). The outcome in [1], in assay [19], in [2], in [3], in assay [4] and in assay [5] was inactive. Besides, the call in assay [7], in assay [8] and in assay [9] was inactive.
